Experimental data as given in PubChem BioAssay.
The source made the active and inactive calls.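 How the source made its calls: active means GFP response above 150% of the DMSO level; inconclusive means fewer than 70 events counted for a yeast strain; inactive means the rest.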

Assay: modulators of CIT2-GFP expression in yeast, confirmation, S. cerevisiae, GFP fusion, cherry picks, mother/daughter gates (AID 2274)
Conditions: S. cerevisiae CIT2-GFP strain, flow cytometry, 3 h; at 10 µM; hits give high values

SMILES | GFP response, % of DMSO
COC(=O)c1ccccc1Sc1ncnc2onc(C)c12 | 108% (inactive)
CC(C)(C)C(=O)C(Cl)C(=O)Nc1ccccc1 (stereo not given) | 126% (inactive)
O=[N+]([O-])c1ccc(S(=O)(=O)c2cccc(C(F)(F)F)c2)nc1 | 128% (inactive)
Cc1cccn2c(=O)c(/C=C(\C#N)C(=O)NC3CCS(=O)(=O)C3)c(N3CC(C)OC(C)C3)nc12 (stereo not given) | 99.7% (inactive)
CCc1nnc(NC(=O)c2ccc(S(=O)(=O)N(CCOC)CCOC)cc2)o1 | 99.7% (inactive)
Cc1ccc(N(C(=O)CCCC(=O)Nc2ccccn2)C(C(=O)NC2CCCC2)c2ccc(O)cc2)cc1C (stereo not given) | 111% (inactive)
COc1ccc(OC)c(C2C(C(=O)Nc3nc4ccccc4s3)=C(C)NC3=C2C(=O)CCC3)c1 (stereo not given) | 103% (inactive)
O=[N+]([O-])c1ccc(-c2cn3nc(-c4ccccc4)c(-c4ccccc4)nc3n2)cc1 | 109% (inactive)
COc1ccccc1OC(C)C(=O)Nc1ccccc1C(=O)NCC1CCCO1 (stereo not given) | 97.8% (inactive)
COc1ccc(NS(=O)(=O)c2cccc3ccccc23)cc1 | 99.7% (inactive)
O=C(c1ccc2ccccc2c1)N1CCN(c2ccc(O)cc2)CC1 | 103% (inactive)
O=C1c2ccsc2SCCN1Cc1cccc(Cl)c1 | 99.7% (inactive)
CCCOc1ccc(C(=O)NNC(=S)NC(=O)CC)cc1 | 132% (inactive)
Cc1cccc(N2C(=O)c3cccc4c(N(C)CCO)ccc(c34)C2=O)c1 | 105% (inactive)
Cc1ccc(-n2ncc(C#N)c2/N=C/N(C)C)cc1 | 94.4% (inactive)
C=CCOc1ccccc1C(=O)/C=C1/C(=O)Nc2ccccc21 | 91.5% (inactive)
O=c1cnnc(SCc2ccc([N+](=O)[O-])cc2)[nH]1 | 98.3% (inactive)
Cc1ccc(S(=O)(=O)N2CCCC2C(=O)Oc2ccccc2)cc1 (stereo not given) | 98.3% (inactive)
COCCNc1c(-c2ccc(O)cc2)nc2ccc(Cl)cn12 | 98.3% (inactive)
O=C(Nc1nc(-c2ccc(F)cc2)cs1)c1cnccn1 | 105% (inactive)

SMILES | GFP response, % of DMSO
CS(=O)(=O)N1N=C(c2ccc3nccnc3c2)CC1c1ccccc1 (stereo not given) | 103% (inactive)
O=C(NCCCSc1ccccc1)c1cc(Cl)ccc1O | 96.4% (inactive)
COc1ccc(N2C(=O)CC(Sc3ncn[nH]3)C2=O)c(OC)c1 (stereo not given) | 109% (inactive)
CN1CCSc2ccc(C(=O)Nc3cccc(F)c3)cc21 | 92.1% (inactive)
CCN(CC)CCCN(C(=O)c1ccc(Br)cc1)c1nc(-c2ccc(OC)cc2)cs1 | 95.8% (inactive)
O=C(Nc1nccs1)C1CCCN1S(=O)(=O)c1ccc(F)cc1 (stereo not given) | 110% (inactive)
O=C(c1ccccc1)c1ccccc1N1C(=O)C=CC1=O | 86% (inactive)
COc1ccc(N2CCN(C(=O)C3CCCN(S(=O)(=O)c4ccc(C)cc4)C3)CC2)cc1 (stereo not given) | 103% (inactive)
Cc1cc(NCCCN2CCOCC2)n2nc(C)c(-c3ccc(F)cc3)c2n1 | 97.2% (inactive)
CCC(C)(C)n1nnnc1C(c1ccc(O)c(OC)c1)N1CCc2ccccc2C1 (stereo not given) | 108% (inactive)
COc1ccc(-c2csc(Nc3ncccc3C)n2)cc1 | 103% (inactive)
O=S(=O)(Nc1ccc(Br)cc1)c1cccc2nonc12 | 97.8% (inactive)
O=C(CSc1nnc(C2COc3ccccc3O2)o1)N1CCCC1 (stereo not given) | 112% (inactive)
CCc1noc(C)c1C(=O)Nc1nc2ccc(OC)cc2s1 | 90.3% (inactive)
CCc1ccc(C(=O)/C=C/c2ccc([N+](=O)[O-])o2)cc1 | 154% (active)
CSc1ccc(-c2cc(=O)c3ccccc3o2)cc1 | 84.7% (inactive)
COc1ccccc1C(=O)N1CCN(c2cccc(C(F)(F)F)c2)CC1 | 99.3% (inactive)
COc1cc(/C=C2\N=C(c3ccccc3)OC2=O)ccc1OCc1c(C)no[n+]1[O-] | 99.3% (inactive)
CC(C)C(=O)Nc1ccc(NC(=O)c2cc3ccccc3o2)cc1 | 100% (inactive)
CCOC(=O)Cc1csc(NC(=O)CSc2nnc(-c3ccc(C)cc3)o2)n1 | 104% (inactive)
